High-throughput results as filed in PubChem.
IL1B secr inh: inhibitors of inflammasome signaling (IL-1 beta secretion). THP-1 LPS/ATP IL-1B secretion, AlphaLISA, 16 h; hits give low values. activity change, % at 57.5 µM. 360,000 compounds, 4.7% hits. AID 743279; in the data active = activity change below about -50%; inconclusive = mostly about -30% to -49%
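Secreted IL-1B measured by AlphaLISA bead assay after 16 h compound exposure of THP-1 cells; compounds (final up to 57.5 uM) added 1 h before LPS (250 ng/mL) and ATP (1.25 mM) stimulation; lower signal means less secretion.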
HT1080-NT tox: kills 2HG-producing HT-1080-NT fibrosarcoma cells | Potency, µM (highest dose often 46.1 µM), without a hit: at the highest dose activity, negative = less viability, actives largely listed as cytotoxic | HT-1080-NT fibrosarcoma viability, CellTiter-Glo ATP luminescence, 48 h | 360,000 compounds, 1.6% hits;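 note: NT is the 2HG producing partner of a matched IDH1 knockdown line; potency is the fitted concentration of half-maximal effect; 0% = DMSO-treated cells and -100% = media-only wells without cells; nearly all actives have a fitted effect of over 55% in size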
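Compounds were tested in concentration-response format on HT-1080-NT cells for 48 hours at 37 degrees C. Cell viability came from CellTiter-Glo luminescence; curves were classified by r2, response magnitude and activity.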
DT40 TDP1 no CPT: qHTS for Inhibitors of human tyrosyl-DNA phosphodiesterase 1 (TDP1): qHTS in cells in absence of CPT; DT40 Tdp1-/- hTDP1 cells, no CPT, ATP luminescence, 48 h; 420,000 compounds, 15% hits; Potency, µM (titrated, usually from 46.2 µM), without a hit: top-dose activity change, negative = growth inhibition, usual class: inhibitors; AID 686978, 2013; note: potency is the fitted concentration of half-maximal effect; nearly all actives have a fitted effect of over 55% in size
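Growth of hTDP1-complemented DT40 Tdp1-knockout cells is measured by ATP luminescence after at least 48 hr compound exposure at 37 °C, with DMSO substituting for the 20 nM CPT used in the parallel screen.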
12-LOX inh: inhibitors of human 12S-lipoxygenase ALOX12 | purified 12hLO, xylenol orange hydroperoxide absorbance | AID 1671190 | 580,000 compounds, 1.1% hits | P18054 | Potency, µM (titrated, usually from 108 µM), for the others: at the top dose activity change, negative = inhibition, most hits filed as inhibitors; note: potency is the fitted concentration of half-maximal effect
Target sequence (P18054 whole entry, looked up): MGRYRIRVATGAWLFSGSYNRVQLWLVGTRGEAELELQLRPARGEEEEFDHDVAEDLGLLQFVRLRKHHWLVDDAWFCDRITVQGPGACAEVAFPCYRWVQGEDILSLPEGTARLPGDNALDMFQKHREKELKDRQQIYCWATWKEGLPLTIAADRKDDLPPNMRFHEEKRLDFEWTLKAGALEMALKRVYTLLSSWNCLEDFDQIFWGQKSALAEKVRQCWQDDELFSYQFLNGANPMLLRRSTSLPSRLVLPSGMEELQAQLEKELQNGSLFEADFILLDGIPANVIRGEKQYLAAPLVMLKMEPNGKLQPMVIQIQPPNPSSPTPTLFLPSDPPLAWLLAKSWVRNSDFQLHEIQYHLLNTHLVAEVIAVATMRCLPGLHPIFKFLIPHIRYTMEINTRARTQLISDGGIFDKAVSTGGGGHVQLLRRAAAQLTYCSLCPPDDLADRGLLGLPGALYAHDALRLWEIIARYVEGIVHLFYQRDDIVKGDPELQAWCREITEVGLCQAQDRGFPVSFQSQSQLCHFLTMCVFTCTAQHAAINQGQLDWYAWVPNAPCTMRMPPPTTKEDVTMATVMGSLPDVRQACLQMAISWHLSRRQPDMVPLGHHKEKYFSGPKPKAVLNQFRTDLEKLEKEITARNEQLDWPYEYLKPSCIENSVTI
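Hydroperoxide product was detected by ferrous iron/xylenol orange as the 573 to 405 nm absorbance ratio. Arachidonic acid at 40 uM (final) was turned over for 30 min at room temperature by 150 nM human 12hLO, pH 7.0 Hepes buffer, after 15 min compound preincubation.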
DT40 TDP1 CPT: DT40-hTDP1 cell growth loss with CPT. chicken DT40 Tdp1-/-;hTDP1 cells + 20 nM CPT, ATP luminescence, 48 h. Potency, µM (series often up to 46.2 µM), inactives show at the highest dose activity change, negative = growth inhibition, actives largely listed as inhibitors. 420,000 compounds, 12% hits. AID 686979; note: potency is the fitted concentration of half-maximal effect; nearly all actives have a fitted effect of over 55% in size
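Cell growth measured by CellTiter-Glo luminescence after a minimum 48 h, 37 C compound exposure with 20 nM CPT in Tdp1-knockout DT40 cells stably expressing hTDP1, seeded 400/well; qHTS titration format.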
HT1080 IDH1KD tx: toxicity to HT-1080 IDH1 knockdown cells (counter line) | HT-1080 IDH1 knockdown viability, ATP luminescence, 48 h | Potency, µM (titrated, usually from 46.1 µM), inactives show top-dose activity, negative = toxicity, hits mostly cytotoxic | 360,000 compounds, 2% hits;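 note: potency is the fitted concentration of half-maximal effect; 0% = DMSO wells and -100% = cell-free medium wells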
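IDH1KD HT-1080 cells, 750/well, RPMI + 5% FBS; compound pinned after 2 h settling; 48 h, 37 °C; CellTiter-Glo luminescence; % activity normalised to DMSO and no-cell wells; curves fitted, classed by r2 and efficacy.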
* hit, by the source's call. The entries come from a sample that favours hits as a whole. Unless noted, calls come from the whole dose curve; as a rule, active = well fitted curve in the direction sought with a large enough effect; inconclusive = small, poorly fitted or top-dose-only effect, or another doubt; inactive = no such curve, though single readings can be large; an effect the other way counts as inactive or inconclusive. Unless noted, % is set by controls: 0 for no effect and ±100 for the full control effect.

`COc1ccc2c(Cn3cnc4cc([N+](=O)[O-])ccc4c3=O)cc(=O)oc2c1` gave IL1B secr inh 1, HT1080-NT tox 3.7µM*, DT40 TDP1 no CPT 6.5µM*, DT40 TDP1 CPT 5.2µM* and HT1080 IDH1KD tx 2.6µM*.
For CC(C)CCn1c(Sc2nc3ccccc3o2)nc2c1c(=O)[nH]c(=O)n2C the results were IL1B secr inh -105*, HT1080-NT tox 8%, DT40 TDP1 no CPT 16µM*, 12-LOX inh inconclusive, DT40 TDP1 CPT 18µM* and HT1080 IDH1KD tx 1%.
For COc1ccc(CCNC(=O)c2coc(=O)c(Br)c2)cc1 the results were IL1B secr inh 0, HT1080-NT tox inconclusive, DT40 TDP1 no CPT 1.3µM*, 12-LOX inh 0%, DT40 TDP1 CPT 0.65µM* and HT1080 IDH1KD tx inconclusive.
`CCN(CC)c1nc(SCCOC(=O)Nc2ccccc2)nc(N(CC)CC)n1` gave IL1B secr inh -20, HT1080-NT tox inconclusive, DT40 TDP1 no CPT inconclusive, 12-LOX inh -15%, DT40 TDP1 CPT 18µM* and HT1080 IDH1KD tx inconclusive.
For O=C(N/N=C/C(Br)=C\c1ccccc1)c1n[nH]c2c1CCC2 the results were IL1B secr inh 1, HT1080-NT tox 0.32µM*, DT40 TDP1 no CPT 0.23µM*, 12-LOX inh -8%, DT40 TDP1 CPT 0.23µM* and HT1080 IDH1KD tx 0.56µM*.
For O=C(c1cccc(Cl)c1)N1CCn2c(nn(-c3ccc(C(F)(F)F)cc3)c2=O)C1 the results were 12-LOX inh 15%.
For COc1cc(Cn2c(=O)sc3ccccc32)ccc1OC(C)C the results were DT40 TDP1 no CPT 21µM*, 12-LOX inh 5% and DT40 TDP1 CPT inconclusive.
`O=C1ON=C(c2ccc(Cl)c([N+](=O)[O-])c2)/C1=C/c1cccc([N+](=O)[O-])c1O` gave IL1B secr inh -7, HT1080-NT tox 13%, DT40 TDP1 no CPT 16%, 12-LOX inh 74%, DT40 TDP1 CPT -1% and HT1080 IDH1KD tx 8%.
Screening Cc1cc(C)cc(NC(=O)CCc2c(C)nc3c(c2C)c(=O)n(C)c(=O)n3C)c1 returned DT40 TDP1 no CPT 16µM*, 12-LOX inh -18% and DT40 TDP1 CPT inconclusive.
Screening COc1ccc2sc(NC(=O)c3ccco3)nc2c1 returned IL1B secr inh 8, HT1080-NT tox inconclusive, DT40 TDP1 no CPT -24%, 12-LOX inh 8.9µM*, DT40 TDP1 CPT inconclusive and HT1080 IDH1KD tx -20%.
CCc1nnc2sc(-c3ccc(NC(=O)C(C)(C)C)cc3)nn12 was read as 12-LOX inh 9%.
`CCOC(=O)CCc1c(C)nc2c(c(C)nn2-c2ccccc2)c1C` gave IL1B secr inh 0, HT1080-NT tox 9%, DT40 TDP1 no CPT 0%, 12-LOX inh 3%, DT40 TDP1 CPT inconclusive and HT1080 IDH1KD tx 8%.
COc1ccc(CCC(C)NCC2CCCCC2)cc1 (stereo not drawn) was read as IL1B secr inh -18, HT1080-NT tox -23%, DT40 TDP1 no CPT 18µM*, 12-LOX inh -26%, DT40 TDP1 CPT inconclusive and HT1080 IDH1KD tx -7%.
CCOC(=O)C1=C(C)OC(=Cc2ccccc2)C1=O was read as IL1B secr inh 32, HT1080-NT tox 8%, DT40 TDP1 no CPT 0.0092µM*, 12-LOX inh -24%, DT40 TDP1 CPT -106% and HT1080 IDH1KD tx 0%.
Screening CSc1nn(CC(=O)Nc2cc(C)ccc2C)c(N)c1S(=O)(=O)c1ccccc1 returned DT40 TDP1 no CPT 6.5µM*, 12-LOX inh -24% and DT40 TDP1 CPT inconclusive.
For Cc1oc(-c2nc(C#N)c(NCC3CCCO3)o2)cc1S(=O)(=O)N1CCCC1 (stereo not drawn) the results were 12-LOX inh 15%.
